Source: PubChem BioAssay AID1117319 (Southern Research Institute, 2015)
“And” between values parts separate entries of the source, which are not always exact repeats. Equal values may be shown once. Out of some 260,000 compounds screened, about 1,500 (0.58%) were called active. Not shown: some 5% with an inconclusive outcome.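 The calls were made as follows: active = inhibition above a set limit at one or more doses, reproduced on every date tested; inconclusive = results disagree between test dates, or hit never tested in dose response; inactive = the rest.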 These entries were drawn from the full list. Entries with a potency or affinity are not part of this list.

Each compound was assayed against Virion infectivity factor (Human immunodeficiency virus type 1 group M subtype B (isolate BH10)) + Virion infectivity factor (Human immunodeficiency virus type 1 group M subtype B (isolate BRU/LAI)) + Virion infectivity factor (Human immunodeficiency virus type 1 group M subtype B (isolate PCV12)) + Virion infectivity factor (Human immunodeficiency virus type 1 group M subtype B (isolate HXB2)) + DNA dC->dU-editing enzyme APOBEC-3G (Homo sapiens) (UniProt P69720+P69721+P69722+P69723+Q9HC16) (assay: HIV-1 Vif–A3G interaction blockers – biochemical, TR-FRET, GST-Vif 1-94, biotin-A3G peptide, dose response retest, primary screen (AID 1117319;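 also: Vif residues 1-94 fused to GST binding biotinylated APOBEC3G peptide 110-148; 0% = full assay without inhibitor and 100% = GST in place of GST-Vif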)). Conditions: TR-FRET GST-Vif / biotin-A3G peptide binding; active compounds read high.

inhibition, inactive:
COc1ccccc1NC(=O)C(C)N1C(=O)C2CCCCC2C1=O (configuration not stated) 9.66%
COc1ccc(CCNC(=S)Nc2cc(C)ccc2C)cc1 2.7%
COC(=O)/C=C1\SC(=Nc2ccc(OC)cc2)NC1=O -0.91%
COc1ccc(N=C2NC(=O)/C(=C/C=C/c3ccccc3)S2)cc1 -3.43%
Cn1cccc1/C=C1\SC(=Nc2ccc(O)cc2)NC1=O -0.29%
O=C1NC(=Nc2ccc3ccccc3c2)S/C1=C/c1ccco1 -0.8%
COc1ccc2c(c1OC)C(=O)OC2CC(=O)c1ccc2c(c1)OCO2 (configuration not stated) -2.78%
CCOC(=O)CSc1ccc2nnc(-c3ccncc3)n2n1 3.55%
Cc1ccc(NC(=O)C2CCC2)cc1S(=O)(=O)N1CCCCCC1 0.74%
O=S(=O)(NCC(c1cccnc1)N1CCOCC1)c1ccc(Cl)cc1 (configuration not stated) 1.91%
CC(C)c1ccccc1NC(=O)Cn1c(/C=C/c2ccccc2)nc2ccccc21 2.28%
Cc1cc(N/N=C/c2ccc(N(C)C)cc2)nc(NCc2ccccc2)n1 7.69%
CC(=O)c1ccc(S(=O)(=O)NCc2cccnc2)cc1 0.59%
COc1cc(C(C)=O)ccc1OCC(=O)N1CCCC1c1ccc2c(c1)OCCCO2 (configuration not stated) -2.26%
CCCCn1c(SCC(=O)NCc2ccccc2)nc2ccc(N3CCOCC3)cc2c1=O 18.7%
CCCCn1c(SCC(=O)NCCOC)nc2ccc(N3CCOCC3)cc2c1=O 32.1% and 5.24%
CCCC(=O)Nc1cc(C)c(NC(=O)Cc2ccccc2)cn1 -1.31%
CCN(CC)c1cc(Cl)c2nonc2c1N 0.28%
Nc1c(N2CCCC2)cc(Cl)c2nonc12 22.8%
CCOC(=O)N1CCN(C(=O)c2c(-c3ccccc3)noc2C)CC1 -4.55%
Cc1onc(-c2c(F)cccc2Cl)c1C(=O)NCc1ccco1 0.03%
Cc1onc(-c2c(Cl)cccc2Cl)c1C(=O)NCc1ccco1 2.61%
COc1cccc(-c2cc(C(=O)NCc3ccco3)no2)c1 2.27%
O=C(NCc1ccco1)c1cc(-c2ccccc2)on1 -2.43%
O=C(NCCCn1ccnc1)C(=O)NCC1OCCN1S(=O)(=O)c1ccccc1 (configuration not stated) 20.3%
Cc1ccc(S(=O)(=O)N2CCCc3ccccc32)cc1 3.67%
Cc1ccc(-c2sc(C(=O)NN)c(C)c2C#N)cc1 -0.1%
CCc1noc(C)c1C(=O)NC1CCCc2c1cnn2-c1cc(C)cc(C)c1 (configuration not stated) -1.36%
O=C1N[C@@H](c2ccccc2)COC(=O)[C@H](Cc2ccc(F)cc2)CC/C=C/C[C@H]1CC(=O)N(CCO)Cc1ccccc1 3.93%
COc1cccc(-c2cccc(NC(=O)C3CCN(CCCn4cccn4)CC3)c2)c1 6%
CCn1nc(C(=O)Nc2cc(Cl)ccc2-n2cncn2)c2ccccc2c1=O -6.28%
C=CCn1c(O)c(C(CC)=NCc2cccnc2)c(=O)[nH]c1=O 7.28%
C=CCn1c(O)c(C(CC)=Nc2ccccc2NC(=O)CC)c(=O)[nH]c1=O 30.8%
Cc1ccc(OCc2n[nH]c(=S)n2Cc2ccccc2)cc1 24.6%
O=C(Cc1ccccc1)Nc1ccc(N2CCN(Cc3ccccc3F)CC2)cc1 6.73%
COC(=O)C1CCN(C(=O)CCCOc2ccccc2)CC1 8.9%
CC(=O)Nc1ccc(SCC(=O)Nc2ccccc2N2CCOCC2)cc1 -9.09%
COC(=O)c1cc(C(=O)OC)cc(S(=O)(=O)Nc2ccc(Cl)c(N)c2)c1 -4.45%
Oc1ccc(/C=N/n2c(-c3ccco3)csc2=Nc2cccnc2)c(O)c1 21%
C=CCN=c1scc(-c2ccccc2)n1/N=C/c1ccccn1 11.2%
COc1ccc(O)c(/C=N/n2c(-c3ccco3)csc2=Nc2cccnc2)c1 6.77%
CN=c1scc(C)n1/N=C/c1ccc2c(c1)OCO2 13.4%
CN1CCN(CC(O)COc2ccccc2)CC1 (configuration not stated) -7.2%
CCCCNc1oc(-c2cccs2)nc1S(=O)(=O)c1ccccc1 -0.64%
CC(C)(CNC(=O)c1cccs1)CNC(=O)c1cccs1 0.17%
O=C(CSc1nccc(=O)[nH]1)NCc1ccc2c(c1)OCO2 3.96%
CCOC(=O)N1CCN(CC(O)COCCC23CC4CC(CC(C4)C2)C3)CC1 (configuration not stated) 13.8%
O=c1c2c3c(sc2nc2n1CCCCC2)CCCCC3 0.94%
O=C1CCCc2c1sc1nc3n(c(=O)c21)CCCCC3 2.33%
Nc1ncnc2c1CN(Cc1ccccc1)CC2 -5.85%
CC1(C)CC(=O)C2=C(C1)OC(N)=C(C#N)C2c1ccccc1 (configuration not stated) 3.85%
N#CC1(Nc2ccc([N+](=O)[O-])cc2)CCCC1 10.3%
CCOC(=O)C1=C(COC(=O)/C=C/c2ccc(Cl)cc2)NC(=O)NC1C (configuration not stated) 2.25%
CCOC(=O)C1=C(COC(=O)/C=C/c2ccc(C)o2)NC(=O)NC1C (configuration not stated) -5.28%
O=C(O)/C=C/c1ccccc1Oc1ccccc1 -6.82%
Cc1ccc(N=C2NC(=O)/C(=C/c3cccn3C)S2)cc1C -3.5%
COc1ccc(CCNc2cc(C)nc3c(-c4ccccc4OC)cnn23)cc1OC 3.45%
CC(C)(CO)CN1CCC(n2nccc2NC(=O)C2CCCC2)CC1 -9.4%
CCNC(=O)N1c2ccc(OC)cc2C(C)=CC1(C)C 18.1%
COc1ccc2c(c1)C(C)=CC(C)(C)N2C(=O)Nc1ccccc1 1.41%
COc1cccc(C(C#N)N2CCOCC2)c1 (configuration not stated) -0.56%
C/C(=N\NC(=O)CCc1ccc(S(=O)(=O)N2CCOCC2)cc1)c1ccc(OC(F)F)cc1 18.9%
